# This excerpt belongs to a sample that is enriched for hits.
# Pf Dd2 inh = qHTS Primary assay for Inhibitors of Plasmodium falciparum Dd2 growth in vitro; 120,000 compounds, 4.3% hits; Potency, µM (highest dose often 28.9 µM), inactives show at the highest dose activity, negative = inhibition, most hits filed as inhibitors; P. falciparum Dd2 growth, SYBR Green, 72 h; active = well fitted inhibition curve with a large enough effect;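 note: plate controls were DMSO vehicle for no effect and reference drug for full effect; nearly all actives have a fitted effect of over 65% in size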
#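 Readout: SYBR Green fluorescence, 485 nm excitation, 535 nm emission, after ~16 h lysis at 37C. Before that, Dd2-infected red cells (2.5% hematocrit) grew 72 h with compound, 29 uM top final concentration.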
# Active calls of the source: *; i = inactive; [ ] = remark or other dose. Potency is the fitted concentration of half-maximal effect.
SMILES,Pf Dd2 inh
O=C(NCCc1ccc(Cl)cc1)c1cccn1-c1nnc(N2CCCCC2)s1,4%
CN(C)c1ccc(NC(=O)Cn2cc(S(=O)(=O)Cc3ccccc3Cl)c3ccccc32)cc1,7.9µM*
COc1ccc(-c2nnc(C[C@@H]3C[C@@H](C(C)C)[C@H](CN(C)CCC#N)C=C3C)o2)cc1,7.9µM*
O=C(CC[C@@H]1CNC(=O)[C@@H]2C[C@H](NS(=O)(=O)c3cccs3)CN12)NC1CC1,36%[44.1 µM]
COc1ccc(CNC(=O)c2cc(=O)[nH]c3ccc(S(=O)(=O)N4CCCC4)cc23)c(OC)c1,48%
CNCCN1C(=O)CC[C@H]2CN(C(=O)c3ccnc(NC)c3)CC[C@H]21,-8%
OC1(CN2CCCCC2)CCN(Cc2ccc(F)c(Cl)c2)C1 (configuration not stated),8.9µM*
Cc1noc(-c2ccccc2Cl)c1C(=O)NCCc1cccs1,-15%
COc1ccc(-c2cc(N3CCCN(C(=O)c4ccc(F)c(Cl)c4)CC3)n[nH]2)cc1,-7%
O=C(NCC1(COc2cnccn2)C[C@@H](O)[C@@H](O)C1)C1CC1 (some centres not stated),9%[44.1 µM]
CC(=O)NCCC(=O)N1Cc2ccccc2CC2(CCCN2CC2CCNCC2)C1 (configuration not stated),20%
CCOc1cc(C2C(C(=O)Nc3ccccc3)=C(C)Nc3ncnn32)cc(Br)c1O (configuration not stated),2%
CCOCCNc1cc(Cl)nc2ccnn12,i
CC(C)=CCC1(CO)CCCN(C(=O)c2cccc(CO)n2)C1 (configuration not stated),1%
Cc1cc(C)cc(C(=O)NCc2nnc3c(-c4nc(C5CC5)no4)cccn23)c1,i
CC(C)N1C(=O)C2(CCCC2)C1C(=O)N1CCC(N2CCCCC2)CC1 (configuration not stated),-24%
CC(=O)NCC(=O)N1Cc2ccccc2CC2(CCN(CC3CCOCC3)C2)C1 (configuration not stated),4%
O=C(NCCCN1CCN(c2ccccc2F)CC1)c1ccc2nc(CCc3ccccc3)oc2c1,11µM*
COc1cccc(CN2Cc3nc(-c4ccncc4)ccc3OCC2=O)c1,i
CCOC(=O)N1CCN(Cc2nc3cc(NC(=O)c4cccc(C)c4)ccc3n2C(C)C)CC1,6.3µM*
CN1CCN(C(=O)C2CCCN(S(=O)(=O)c3cn(C)cn3)CCC(=O)NCC2)CC1 (configuration not stated),-5%
O=C(C1CCCC1)N1CC2(CCN(C3COC3)C2)OCc2ccccc21 (configuration not stated),-28%
Cc1ccc(Nc2nnc(-c3ccc(C)c(S(=O)(=O)N4CCOCC4)c3)c3ccccc23)c(C)c1,7.9µM*
CCN1C(=O)C(O)(c2c(C)[nH]c3ccccc23)c2ccccc21 (configuration not stated),9%
CCCNc1ncnc2onc(C)c12,-4%
SMILES,Pf Dd2 inh
CCOC(=O)C1CCN(C(=O)c2nn(-c3ccc(C)cc3)c(=O)c3c2c2ccccc2n3C)CC1,i
c1ccc(Nc2cc3c(cn2)NCCN(Cc2ccccn2)C3)cc1,-10%[44.1 µM]
CCOC(=O)c1cccc(NC(=O)c2ccc3nc(C(C)C)oc3c2)c1,i
CCN1CCN(C(=O)c2ccc(-c3nnc4ccc(NC(=O)C5CC5)cn34)cc2)CC1,0.45µM*
OCC1(CCCc2ccccc2)CCNCC1,7%
COCCN(CCOC)S(=O)(=O)c1ccc(C(=O)Nc2sc3c(c2C(N)=O)CCCC3)cc1,8%
Clc1cccc(-c2ccc(CNc3ncncn3)o2)c1,-14%
Cc1ccc(C2=NC3(CCN(C(=O)c4cccc(Cl)c4)CC3)ON2)cc1,i
O=S(=O)(NCC(c1ccco1)N1CCN(c2ccc(F)cc2)CC1)c1ccccc1 (configuration not stated),-24%
O=C(Cn1cc(SCc2ccccc2F)c2ccccc21)N1CCCC1,4%
COc1ccc(C(=O)c2oc3ccccc3c2NC(=O)COc2cccc(C)c2C)cc1,1%
Cc1c(C(=O)OCc2ccccc2)[nH]c2c1C(=O)CC(c1ccc(Cl)cc1)C2 (configuration not stated),-2%
CCC(C(=O)N1CCc2nc(NC)nc(C(=O)N3CCCC3)c2C1)n1cccn1 (configuration not stated),1%
CCc1nc2cc(N3CCCC(C(=O)NCc4cccnc4)C3)cnc2nc1CC (configuration not stated),-18%
CC1CCN(S(=O)(=O)N2CCC(C(=O)N3CCc4nc5cc[nH]n5c(=O)c4C3)CC2)CC1,0%[5.79 µM]
CC1(C(=O)NC2CCCCC2)Cc2ccccc2C(=O)N1Cc1ccc(F)cc1 (configuration not stated),19%
Cc1c(C(=O)OC(C)C)sc(NC(=O)C2c3ccccc3Oc3ccccc32)c1C(=O)OC(C)C,2.2µM*
COc1ccc(N2CCN(c3ccc(-c4nc(-c5ccccc5)no4)cc3[N+](=O)[O-])CC2)cc1,25%
Cc1cccc(Cl)c1NC(=O)Cn1ccn2nc(-c3ccc(F)cc3)c(CO)c2c1=O,-19%

# Compound activity from PubChem BioAssay.
